Bioassay records as filed in PubChem BioAssay.
A selection: hits, their analogues and other compounds. The true share with any hit is near 3.6%.
TWEAK Fn14 block = blocks TWEAK-Fn14 interaction in a reporter cell assay; TWEAK-stimulated Fn14 reporter cells, luciferase luminescence, 8 h; inhibition, % at 10 µM; 2% of 360,000 active; AID 1159606; in the data active = inhibition above about 50%
TROY signal inh = inhibitors of TROY-dependent NF-kB signaling. Q293 LMP1-TROYcd NF-kB luciferase reporter, 4 h. inhibition, % at 10 µM. 0.98% of 360,000 active. AID 1347056;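 active = compounds whose plate-normalised and pattern-corrected inhibition of the luciferase reporter signal at the single screening dose is 50% or more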
HSF1 activator = increases HSF-1 driven luciferase reporter signal. NIH3T3-HGL HSF-1 luciferase reporter, MG132, 8 h; 100% = twice DMSO control signal. activation, % at 9 µM. 1.7% of 300,000 active. AID 504408;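 active = mean replicate activation of at least 50% with a set share of replicates each reaching 50%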;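 also: 0% = median of the neutral control wells and 100% = twice that signal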
LGR2 antag = inhibitors of bursicon-induced Drosophila LGR2 receptor cAMP signaling; HEK293 LGR2, CRE-luciferase, bursicon-stimulated, 4 h; inhibition, % at 9.99 µM; 0.35% of 380,000 active;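 active = drop in luminescence signal, shown as inhibition above about 50% in the replicate tests, limit read from the data, passing the limit was not always enough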;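 also: agonist challenge used bursicon conditioned medium at about half maximal strength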
LMP1 NFkB inh = Epstein-Barr LMP1 NF-kappaB reporter inhibition; LMP1-induced NF-kappaB luciferase reporter cells, luminescence; inhibition, % at 12.5 µM; 0.69% of 350,000 active; AID 504558; in the data active = inhibition above about 41%;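 also: 0% = neutral control wells and 100% = reference inhibitor control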
HSF1 inhib = HSF1 inhibition. AID 2098. NIH3T3-HGL HSE-luciferase, MG132-induced, luminescence 8 h; active compounds read low. activity change, negative = inhibition, % at 7.5 µM (by protocol). 0.77% of 300,000 active;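 active = more than half of replicate wells show activity change below -50%, luminescence cut by over half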;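 also: luciferase reports HSF-1 transcriptional activity via heat shock element; 0% = median of DMSO wells and -100% = zero luminescence signal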
An asterisk follows results filed as active; ! = not confirmed by another sample.

How did COc1ccc2c3c(n(C)c2c1)[C@@H](CO)N(C(=O)c1ccccc1)CC31CN(CC2CC2)C1 do in these assays?
LGR2 antag: -15.6

What do the screens show for `CCOC(=O)C(=Cc1ccc(-n2cncn2)cc1)C(=O)OCC`?
TWEAK Fn14 block: 100.7*; TROY signal inh: 62.7*; HSF1 activator: 126.9*; LGR2 antag: 65.0*; LMP1 NFkB inh: 10.6; HSF1 inhib: 98.0

What do the screens show for `CC(C)c1ccc(/C=N/Nc2ccc(C(=O)O)cc2)cc1`?
TWEAK Fn14 block: 92.0*; TROY signal inh: 56.9*; HSF1 activator: -90.6; LMP1 NFkB inh: 3.5; HSF1 inhib: -90.0*

Results for CC(C)(C)c1ccc(/C=C/C(=O)Nc2cccnc2)cc1 ?
TWEAK Fn14 block: -15.0; TROY signal inh: 3.9; HSF1 activator: 38.8; LGR2 antag: -99.1; LMP1 NFkB inh: -30.8; HSF1 inhib: 22.2

How did CCCCCCCOC(=O)C[N+](C)(C)CCOC1CC2CCC1(C)C2(C)C (stereo unspecified) do in these assays?
TWEAK Fn14 block: 46.0; TROY signal inh: 63.1*; HSF1 activator: -5.7; LGR2 antag: 22.5; LMP1 NFkB inh: 10.7; HSF1 inhib: -3.6

How did C#CC(=O)N(c1ccc(OC)cc1OC)C(C(=O)NC1CCCC1)c1cccs1 (stereo unspecified) do in these assays?
TWEAK Fn14 block: 37.2; TROY signal inh: 5.0; HSF1 activator: -28.8; LGR2 antag: 96.7*; LMP1 NFkB inh: 21.2; HSF1 inhib: -25.6

What do the screens show for `COc1ccc(C(=O)NC(=S)NNC(=O)COc2ccccc2)cc1`?
TWEAK Fn14 block: 62.7*; TROY signal inh: 16.5; HSF1 activator: 17.4; LGR2 antag: 40.8; LMP1 NFkB inh: 14.2; HSF1 inhib: 3.5

What do the screens show for `O=C(C[C@@H]1CC[C@@H]2[C@H](COC[C@H](O)CN2C(=O)c2ccc(F)cc2)O1)NC1Cc2ccccc2C1`?
LGR2 antag: 18.3

What do the screens show for `Cc1ccc(C(=O)NCCOc2cccc(C)c2)cc1`?
TWEAK Fn14 block: -29.1; TROY signal inh: -56.0; HSF1 activator: 58.7*; LGR2 antag: -49.2; LMP1 NFkB inh: -24.9; HSF1 inhib: 34.3

What do the screens show for `Cc1cc(C)c(OCCn2ccnc2)c(C)c1`?
TWEAK Fn14 block: 11.0; TROY signal inh: -3.3; HSF1 activator: -5.0; LMP1 NFkB inh: 72.8*; HSF1 inhib: -4.3

What do the screens show for `COc1ccc(CNC(=O)CN2CCN(c3ccccc3)CC2)cc1`?
TWEAK Fn14 block: -11.9; TROY signal inh: 4.8; HSF1 activator: 15.1; LGR2 antag: 24.2; LMP1 NFkB inh: -1.9; HSF1 inhib: 3.9

What do the screens show for `O=C(N/N=C/c1ccccc1)c1ccc2c(c1)OCO2`?
TWEAK Fn14 block: 58.9*; TROY signal inh: -30.8; HSF1 activator: 25.7; LGR2 antag: 20.6; LMP1 NFkB inh: 6.3; HSF1 inhib: 9.9

Results for Cc1cccc(Nc2nc(NCc3ccco3)c3ccccc3n2)c1 ?
TWEAK Fn14 block: 85.8*; TROY signal inh: 30.1; HSF1 activator: -8.1; LMP1 NFkB inh: inconclusive; HSF1 inhib: -4.2

How did COc1cc(-c2c(C#N)c(N)nc(SCc3ccncc3)c2C#N)cc(OC)c1OC do in these assays?
TWEAK Fn14 block: -26.6; TROY signal inh: -1.0; HSF1 activator: -16.3; LGR2 antag: 21.8; LMP1 NFkB inh: 12.5; HSF1 inhib: -5.8

What do the screens show for `Cc1cc(C(C)(C)C)cc(S(=O)(=O)NCCO)c1C`?
TWEAK Fn14 block: 85.2*; HSF1 activator: 0.6; LMP1 NFkB inh: 0.3; HSF1 inhib: -6.7

Results for C[C@@H]1CCCCO[C@H](CN(C)Cc2ccccc2)[C@@H](C)CN([C@@H](C)CO)C(=O)c2cc(NS(=O)(=O)c3ccc(F)cc3)ccc2O1 ?
LGR2 antag: -18.2

What do the screens show for `O=C(NCCO)c1cc2ccccc2cc1O`?
TWEAK Fn14 block: 11.9; TROY signal inh: -1.6; HSF1 activator: 0.2; LMP1 NFkB inh: 15.4; HSF1 inhib: -13.8

What do the screens show for `CCNc1nc(SC(C)C(=O)Nc2ccccc2)nc(N2CCOCC2)n1` (stereo unspecified)?
TWEAK Fn14 block: -24.9; TROY signal inh: -5.1; HSF1 activator: 4.3; LMP1 NFkB inh: 9.5; HSF1 inhib: -1.1

How did C[C@@H]1CN([C@@H](C)CO)C(=O)c2cccc(NC(=O)Nc3ccc(C(F)(F)F)cc3)c2O[C@H]1CN(C)S(=O)(=O)c1ccccc1 do in these assays?
LGR2 antag: 22.8

Results for CCOC(=O)c1c(C)[nH]c(C(=O)OCC(=O)NC2CCS(=O)(=O)C2)c1C (stereo unspecified) ?
TWEAK Fn14 block: 86.8*; HSF1 activator: 13.0; LGR2 antag: 14.5; LMP1 NFkB inh: -1.1; HSF1 inhib: -2.5
